High-throughput results (PubChem BioAssay)
BoNT A protease – blocks Botulinum neurotoxin A light chain protease | multiplex microsphere protease substrate cleavage, flow cytometry | inhibition, % at 10 µM | 360,000 compounds, 0.17% hits; note: plate controls were buffer without enzyme for full effect and enzyme alone for no effect
Autofluor counter – counter-screen for toxin protease inhibitors: compound fluorescence. compound autofluorescence counterscreen, microsphere flow cytometry; stronger effect = higher value. fluorescence intensity (concentration not given with the values). 360,000 compounds, 3.1% hits. AID 624483; in the data active = fluorescence intensity above about 16000; inconclusive = no clear call, values can overlap the other calls
Anthrax LF inh2 – inhibitors of Bacillus anthracis lethal factor protease; P15917; multiplex microsphere protease cleavage assay, LF; inhibition, % at 10 µM; 360,000 compounds, 0.12% hits; AID 588501; note: plate controls were buffer without enzyme for full effect and enzyme alone for no effect
Target sequence (P15917 whole entry, looked up): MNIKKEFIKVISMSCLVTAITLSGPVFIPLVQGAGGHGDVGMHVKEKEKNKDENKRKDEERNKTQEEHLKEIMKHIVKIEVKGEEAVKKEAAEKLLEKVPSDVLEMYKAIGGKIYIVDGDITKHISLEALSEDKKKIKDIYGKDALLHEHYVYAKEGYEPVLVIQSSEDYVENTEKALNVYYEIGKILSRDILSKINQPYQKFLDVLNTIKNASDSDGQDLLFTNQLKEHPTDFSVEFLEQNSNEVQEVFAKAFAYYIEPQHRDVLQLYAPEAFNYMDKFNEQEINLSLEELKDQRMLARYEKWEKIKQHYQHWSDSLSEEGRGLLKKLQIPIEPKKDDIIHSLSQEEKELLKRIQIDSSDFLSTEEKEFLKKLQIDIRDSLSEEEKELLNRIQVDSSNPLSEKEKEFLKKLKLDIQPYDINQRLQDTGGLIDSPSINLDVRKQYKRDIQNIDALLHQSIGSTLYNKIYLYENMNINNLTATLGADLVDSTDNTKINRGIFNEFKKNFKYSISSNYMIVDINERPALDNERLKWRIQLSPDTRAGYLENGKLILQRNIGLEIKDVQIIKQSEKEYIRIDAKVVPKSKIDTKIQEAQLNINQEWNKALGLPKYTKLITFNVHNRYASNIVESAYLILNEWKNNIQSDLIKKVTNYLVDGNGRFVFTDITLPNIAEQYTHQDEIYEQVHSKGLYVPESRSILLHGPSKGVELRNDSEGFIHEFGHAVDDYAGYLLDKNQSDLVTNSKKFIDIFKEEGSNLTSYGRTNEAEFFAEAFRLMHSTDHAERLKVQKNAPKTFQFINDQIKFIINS
BoNT-F LC inh – BoNT F light chain protease inhibition; 360,000 compounds, 0.22% hits; inhibition, % at 10 µM; Multiplex microsphere protease cleavage assay, flow cytometry; in the data active = inhibition above about 35%, passing the limit was not always enough; inconclusive = no clear call, values can overlap the other calls; note: plate controls were buffer without enzyme for full effect and enzyme alone for no effect
An asterisk follows results filed as active. Compounds with a hit are over-represented: about 3.5% of the library has one in this group of screens. Cut-off read from the data, not from the text of the source, unless noted: active = inhibition above about 30%; inconclusive = no clear call, values can overlap the other calls; inactive = below that.

Results for CCOc1cc(-c2nc3ccccn3c2NCC2CCCO2)ccc1O (centres undefined) ?
BoNT A protease: -9; Autofluor counter: 22229*; Anthrax LF inh2: 3; BoNT-F LC inh: -9

How did CCOc1ccc(-n2c(SCc3nc(-c4ccc(C)cc4)no3)nnc2-c2ccncc2)cc1 do in these assays?
BoNT A protease: 24; Autofluor counter: 10666; Anthrax LF inh2: -12; BoNT-F LC inh: 25

What do the screens show for `O=C(Nn1c(O)c(C=C2N=c3ccccc3=N2)sc1=S)c1ccccc1Cl`?
BoNT A protease: 61*; Autofluor counter: 5061; Anthrax LF inh2: 65*; BoNT-F LC inh: 55*

What do the screens show for `CNS(=O)(=O)c1cccc(C(=O)NCC(c2cccs2)N(C)C)c1` (centres undefined)?
BoNT A protease: 2; Autofluor counter: 22234*; Anthrax LF inh2: -8; BoNT-F LC inh: 3

Results for Nc1nc(SCC(=O)NCc2ccc3c(c2)OCO3)n[nH]1 ?
BoNT A protease: 0; Autofluor counter: 3509; Anthrax LF inh2: -4; BoNT-F LC inh: 3

Results for CCOCN(C(=O)Cn1c(CO)nc2ccccc21)c1c(C)cccc1CC ?
BoNT A protease: -1; Autofluor counter: 21035*; Anthrax LF inh2: -2; BoNT-F LC inh: -2

How did CCC/C=C/c1ccc(CN2C(C(C)C)C(=O)N(Cc3cn(CCC4OCCO4)nn3)CCS2(=O)=O)cc1 (centres undefined) do in these assays?
BoNT A protease: 0; Autofluor counter: 3682; Anthrax LF inh2: -2; BoNT-F LC inh: 3

What do the screens show for `CC(=O)Nc1ccc(S(=O)(=O)NCCC(=O)NCC2COc3ccccc3O2)cc1` (centres undefined)?
BoNT A protease: -1; Autofluor counter: 4414; Anthrax LF inh2: -3; BoNT-F LC inh: -1

Results for CCCCN(C(=O)COc1ccc(F)cc1)c1c(N)n(CC(C)C)c(=O)[nH]c1=O ?
BoNT A protease: 0; Autofluor counter: 4234; Anthrax LF inh2: -5; BoNT-F LC inh: 4

What do the screens show for `CCOC(=O)C1(C)CCCN(C(=O)C(c2ccccc2)c2ccccc2)C1` (centres undefined)?
BoNT A protease: 0; Autofluor counter: 3483; Anthrax LF inh2: -2; BoNT-F LC inh: -5

Results for O=C1/C(=C\c2cc(Cl)c(O)c(Cl)c2)SC(=S)N1Cc1ccccc1 ?
BoNT A protease: -12; Autofluor counter: 17886*; Anthrax LF inh2: 18; BoNT-F LC inh: -8

Results for COc1ccc(C(=O)OCC(=O)c2c(N)n(C)c(=O)n(C)c2=O)c(OC)c1OC ?
BoNT A protease: 0; Autofluor counter: 3683; Anthrax LF inh2: -8; BoNT-F LC inh: 1

How did O=C1CC(N2CCC(c3nc4ccccc4[nH]3)CC2)C(=O)N1c1ccccc1F (centres undefined) do in these assays?
BoNT A protease: 0; Autofluor counter: 2065; Anthrax LF inh2: -2; BoNT-F LC inh: 3

How did COC(=O)CN1C(=O)C2(C(C#N)=C(N)Oc3ccccc32)C2=C1CC(C)(C)CC2=O (centres undefined) do in these assays?
BoNT A protease: 2; Autofluor counter: 22010*; Anthrax LF inh2: -3; BoNT-F LC inh: 3

Results for CCn1c(COc2ccccc2C)nnc1SCC(=O)Nc1ccc2c(c1)OCCO2 ?
BoNT A protease: inconclusive; Autofluor counter: 20676*; Anthrax LF inh2: 2; BoNT-F LC inh: -2

Results for CCOC(=O)c1ccc(N2N=C(C)/C(=C/C=C/c3ccco3)C2=O)cc1 ?
BoNT A protease: inconclusive; Autofluor counter: 22790*; Anthrax LF inh2: -5; BoNT-F LC inh: -6

What do the screens show for `O=C(O)CSc1ncnc2sc3c(c12)CCCC3`?
BoNT A protease: 0; Autofluor counter: 4441; Anthrax LF inh2: 0; BoNT-F LC inh: 0

Results for CCOC(=O)NC(=O)c1cn(N(C)c2ncc(C(F)(F)F)cc2Cl)c(=O)[nH]c1=O ?
BoNT A protease: -17; Autofluor counter: 21416*; Anthrax LF inh2: -23; BoNT-F LC inh: -67

How did Cc1csc(NC(=O)C2CCC(C)(C(=O)O)C2(C)C)n1 (centres undefined) do in these assays?
BoNT A protease: -3; Autofluor counter: 20359*; Anthrax LF inh2: -1; BoNT-F LC inh: -4

What do the screens show for `Cc1cc(C)n(-c2cc(-n3nc(C)cc3C)ncn2)n1`?
BoNT A protease: 0; Autofluor counter: 9965; Anthrax LF inh2: -3; BoNT-F LC inh: 0

Results for COc1ccc(CNC(=O)CCn2c(=O)oc3ccccc32)c(OC)c1 ?
BoNT A protease: 0; Autofluor counter: 4537; Anthrax LF inh2: -9; BoNT-F LC inh: 2

How did Cc1ccc(Nc2nc(Oc3ccc(=O)[nH]n3)nc(N(C)C)n2)cc1 do in these assays?
BoNT A protease: 0; Autofluor counter: 4829; Anthrax LF inh2: -5; BoNT-F LC inh: -13

Results for CCN1CCN(C(=O)C2c3cc(OC)c(OC)cc3C(=O)N(C)C2c2ccc(SC)cc2)CC1 (centres undefined) ?
BoNT A protease: inconclusive; Autofluor counter: 22280*; Anthrax LF inh2: -3; BoNT-F LC inh: -12

What do the screens show for `CC(C)CCn1c(CN2CCN(Cc3ccccc3)CC2)nc2c1c(=O)n(C)c(=O)n2C`?
BoNT A protease: inconclusive; Autofluor counter: 20587*; Anthrax LF inh2: 3; BoNT-F LC inh: -1

Results for COCCNC(=O)c1c(CS(=O)(=O)c2ccccc2)noc1C(=O)NCc1ccccc1 ?
BoNT A protease: 0; Autofluor counter: 4171; Anthrax LF inh2: -3; BoNT-F LC inh: 8

How did COC(=O)c1ccc2nccnc2c1 do in these assays?
BoNT A protease: 0; Autofluor counter: 6135; Anthrax LF inh2: 1; BoNT-F LC inh: 0

Results for COc1ccc(Oc2nc3ccccc3nc2C(F)(F)F)cc1 ?
BoNT A protease: -2; Autofluor counter: 23577*; Anthrax LF inh2: -2; BoNT-F LC inh: -4

How did O=C1COC(c2ccccc2O)=NN1CCCl do in these assays?
BoNT A protease: -1; Autofluor counter: 3701; Anthrax LF inh2: -9; BoNT-F LC inh: 4

How did Cc1cc(NC(=O)c2c(F)cccc2Cl)n(-c2nc3ccccc3[nH]2)n1 do in these assays?
BoNT A protease: 0; Autofluor counter: 2956; Anthrax LF inh2: 0; BoNT-F LC inh: -4

How did CCOc1c(Br)cc(CNc2ncn[nH]2)cc1OC do in these assays?
BoNT A protease: 0; Autofluor counter: 4859; Anthrax LF inh2: 2; BoNT-F LC inh: -3

Results for COc1ccc(CCCc2nnc(SCC(=O)Nc3cc(C)c(C)cc3Br)o2)cc1 ?
BoNT A protease: -1; Autofluor counter: 21054*; Anthrax LF inh2: -1; BoNT-F LC inh: -4

Results for Cc1ccccc1NC(=O)/C(=C/c1cccs1)NC(=O)c1ccco1 ?
BoNT A protease: 0; Autofluor counter: 2456; Anthrax LF inh2: 0; BoNT-F LC inh: 3

What do the screens show for `CC1=C(C(=O)N2CCCCCC2)CC(CC(=O)NCc2cccs2)C(=O)N1Cc1ccccc1` (centres undefined)?
BoNT A protease: 0; Autofluor counter: 6210; Anthrax LF inh2: 1; BoNT-F LC inh: -8

Results for CCCCNC(=O)OCCNC(=O)NC ?
BoNT A protease: inconclusive; Autofluor counter: 18838*; Anthrax LF inh2: -18; BoNT-F LC inh: 9

What do the screens show for `CC1CCCN(S(=O)(=O)c2cc(C(=O)NCCc3ccc(S(N)(=O)=O)cc3)ccc2Cl)C1` (centres undefined)?
BoNT A protease: 0; Autofluor counter: 2832; Anthrax LF inh2: 0; BoNT-F LC inh: -6

Results for O=S(=O)(N/N=C/c1ccc2c(c1)OCCO2)c1ccccc1 ?
BoNT A protease: 0; Autofluor counter: 22257*; Anthrax LF inh2: -1; BoNT-F LC inh: 1
